# Most compounds without a hit are left out; they make up all but 7.9% or so of the library.
# Marburg entry inh: blocks Marburg virus binding to or entry into cells; Marburg virus pseudotyped entry inhibition, cell reporter; AID 540276; Potency, µM (series often up to 37.8 µM), for inactives: top-dose activity change, negative = inhibition, usual class: inhibitors; 1.8% of 300,000 active; calls by dose curve; tested in HEK293 cells; note: potency is the fitted concentration of half-maximal effect
# FMDV antiviral: antivirals against foot and mouth disease virus; FMDV antiviral cell-based qHTS; Potency, µM (titrated, usually from 57.9 µM), without a hit: at the highest dose activity change, negative = inhibition, hits mostly inhibitors; 1.2% of 410,000 active; AID 1159524; calls by dose curve; tested in HEK293T cells; note: read-out not given here; potency is the fitted concentration of half-maximal effect; nearly all actives have a fitted effect of over 45% in size
# Lassa entry inh: Lassa virus entry inhibition; 1.2% of 300,000 active; Lassa virus pseudotype entry inhibition, cell reporter; AID 540256; Potency, µM (doses to about 37.9 µM), for the others: at the highest dose activity change, negative = inhibition, most hits filed as inhibitors; calls by dose curve; tested in HEK293 cells; note: potency is the fitted concentration of half-maximal effect; nearly all actives have a fitted effect of over 50% in size
# HCV inhibitor: HCV inhibition | Huh7.5.1 HCVcc-Cre infection, luciferase reporter, 44 h | Potency, µM (top dose mostly 41.8 µM), for the others: top-dose activity change, negative = inhibition, actives largely listed as inhibitors | 3.4% of 340,000 active | AID 651820; active = well fitted inhibition curve with a large enough effect; inconclusive = small, poorly fitted or top-dose-only effect, or another doubt; inactive = no such curve, though single readings can be large or run the other way; note: potency is the fitted concentration of half-maximal effect
#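 Cells (1,000/well) were plated 4 h before compound, then infected with HCVcc-Cre virus (~0.5 moi). After 44 h further culture, infection was read as luciferase luminescence following a 15 min substrate incubation at room temperature.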
# HCMV antiviral: human cytomegalovirus inhibition | HFF cells, HCMV-luciferase reporter, 72 h; stronger effect = lower value | activity change, negative = inhibition, % at 57.5 µM | 4.5% of 410,000 active | AID 1259415; in the data active = activity change below about -60%; inconclusive = no clear call, values can overlap the other calls; inactive = above about -39%
#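 HFF cells seeded 16 h at 37C, treated with compounds, infected with luciferase-reporter HCMV at MOI 1 PFU/cell; luciferase read at 72 h post infection, normalized to buffer-only and Salinomycin controls.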
# An asterisk follows results filed as active; ? = inconclusive; · = no result given; [ ] = remark or other dose. % is set by controls: 0 for no effect and ±100 for the full control effect.
SMILES,Marburg entry inh,FMDV antiviral,Lassa entry inh,HCV inhibitor,HCMV antiviral
COc1cccc(OC)c1C(=O)NCCSC1CCCCC1,-17%,-17%,7%,17%,-36
CCCC(O)(c1ccc(Cl)cc1)C(CN1CCOCC1)c1ccccc1 (stereo not given),·,-27%,·,?,-28
Cc1cc(S(=O)(=O)NCCC2=CCCCC2)ccc1Br,0%,44%,-31%,11%,-27
COc1ccc(N2CCN(C(=S)NCCc3ccccc3)CC2)cc1,-10%,-9%,-6%,-16%,-30
Cn1c(=O)c2sccc2n2c(CCCC(=O)Nc3ccc(Oc4ccc(Cl)cc4)cc3)nnc12,·,?,-13%[46.1 µM],·,-76*
COc1ccc(OC)c(CN2CCCC(c3nc(C)ncc3-c3ccc(F)cc3)C2)c1 (stereo not given),·,-27%,·,·,·
O=C(Nc1ccc(F)cc1)N(Cc1ccco1)Cc1cc2cc3c(cc2[nH]c1=O)OCO3,18µM*,?,-5%,-25%,?
CCNc1ncc2nc(-c3cn(C)c4ccccc34)c(=O)n(-c3ccccc3)c2n1,·,8%,·,·,·
COc1ccccc1N1CCN(Cc2cc(Br)c(O)c3ncccc23)CC1,5%,-25%,·,4µM*,-95*
COc1cc2nc(C3CCC3)nc(N3CCN(c4ccccc4OC)CC3)c2cc1OC,?,?,?,3.2µM*,25
O=C(Cc1sc(-c2ccccc2)nc1-c1ccccc1)Nc1ccc(Cl)cc1,-7%,-16%,3%,-2%,-76*
CCN(CC)S(=O)(=O)c1ccc(NC(=O)CC(NC(C)=O)c2ccccc2)cc1 (stereo not given),-1%[46.1 µM],14%,5%,14%,-81*
COc1ccc(NC(=O)CSc2nnc(-c3ccccc3C)n2C)cc1,-10%,-15%,25%,-6%,-67*
COc1ccccc1NC(=O)CCn1cnc2onc(-c3ccc(F)cc3)c2c1=O,·,?,5%[46.1 µM],·,0
C=CCOC(=O)N[C@@H](c1coc2ccccc2c1=O)[C@@H](C)C=CCC(=O)OC,-3%[14.2 µM],·,·,·,·
O=C(Nc1ccccc1)C1CCN(S(=O)(=O)c2ccc3[nH]c4c(c3c2)CCCCC4)CC1,·,-17%,?,·,0
OCCCNc1ncnc2scc(-c3ccc(Cl)cc3)c12,?,?,-16%,-25%,-80*
Cc1ccc(O)c(C(=O)CC(=O)c2ccc(Cl)cc2)c1,·,18%,·,22µM*,?
Cn1ccc2c(/C=C/c3ccc(F)cc3)cc3c(c21)C1CCC3O1 (stereo not given),·,-15%,·,·,-16
CN(/N=C/c1ccc(O)cc1O)c1nc(-c2ccccc2)cc(-c2ccccc2)n1,?,-4%,3%,?,-62*
COc1cc(CNn2nnnc2N)cc(Br)c1OCc1c(Cl)cccc1Cl,?,?,?,13µM*,-70*
CN(C)CCn1c2c(c(SCC(=O)N3CCc4ccccc43)nc1=O)CCCC2,-29%,7%,1%,13µM*,-18
CCC(OC(=O)CN1C(=O)C(=O)c2ccccc21)C(=O)Nc1ccccc1OC (stereo not given),-11%[46.1 µM],-15%,19%,-7%,-63*
NS(=O)(=O)c1ccc(CCNC(=O)COC(=O)C2COc3ccccc3O2)cc1 (stereo not given),·,-9%,·,1%,5
COC(=O)c1[nH]c2cc(OC)ccc2c1NC(=O)CN1CCN(c2cccc(C)c2)C(C)C1 (stereo not given),16µM*,?,?,10µM*,-31
SMILES,Marburg entry inh,FMDV antiviral,Lassa entry inh,HCV inhibitor,HCMV antiviral
NC(N)=NC(N)=Nc1ccc2ccccc2c1,·,-7%,·,?,-69*
CC(NC(=O)C1CCN(S(=O)(=O)c2cc([N+](=O)[O-])ccc2Cl)CC1)c1ccccc1 (stereo not given),?,-19%,-20%[46.1 µM],1%,-33
O=[N+]([O-])c1cccc(NC(=S)N2CCN(c3ccccn3)CC2)c1,?,-3%,?,?,-65*
c1ccc(-c2cc(-c3ccc(N4CCOCC4)cc3)nc3ccccc23)cc1,?,16%,?,-11%,13
O=C(C[n+]1cccc(C(=O)Nc2ccccc2)c1)c1ccc([N+](=O)[O-])cc1,1%[46.1 µM],3%,-6%,11µM*,18
CC(=O)Nc1ccc(NC(=O)c2ccccc2CCc2ccccc2)cc1,?,-20%,10µM*,20%,?
CC(C)c1ccc(CNc2cc(N3CCCC3)ccc2[N+](=O)[O-])cc1,?,·,-25%,?,38
C=CC[C@@H]1C=CC(O/N=C(\C)CCC(=O)OC[C@H]2O[C@H](C#Cc3ccccc3)C=C[C@@H]2Oc2ccc(C)cc2)[C@@H](CO)O1 (stereo not given in full),29%[14.2 µM],·,·,·,·
